Holding throughout (assay): NCI-60 one-dose screen, 48 h (100 = growth as untreated, 0 = no growth, -100 = all killed)
Holding throughout (conditions): 10 µM unless noted

In experiment [1] the test system is HCT-15 colon.
In experiment [2] the test system is HT29 colon.
Experiment [3] relates to SNB-75 CNS.
For experiment [4], the system named is SNB-19 CNS.
The test system of experiment [5] is U251 CNS.
Experiment [6] relates to PC-3 prostate.
Experiment [7] relates to SK-MEL-5 melanoma.
Experiment [8] has as its system UACC-62 melanoma.
The test system of experiment [9] is LOX IMVI melanoma.
The subject of experiment [10] is SK-MEL-28 melanoma.
In experiment [11] the test system is SK-MEL-2 melanoma.
Experiment [12] has as its system EKVX NSCLC.
Experiment [13] has as its system SN12C renal.
The test system of experiment [14] is UO-31 renal.
In experiment [15] the test system is TK-10 renal.
Experiment [16] concerns ACHN renal.
In experiment [17] the test system is CAKI-1 renal.
The subject of experiment [18] is CCRF-CEM leukemia.
The test system of experiment [19] is MOLT-4 leukemia.

This is part of a sample that, as a whole, favours compounds with a hit. Of some 83,000 tested, about 20% had one in any assay.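 Negative percent growth values reflect cell death: -40 means 40% of the cells present at the start died, and -100 means all died.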 Values without a mark were called inactive. Activity calls are given as the source filed them. How the source made its calls: active means growth percent below 10; inactive means the rest.

As to `C[C@H]1[C@H](C)CC[C@]2(C(=O)Nc3ccc4ncccc4c3)CC[C@]3(C)C(=CC[C@@H]4[C@@]5(C)CCCNC(C)(C)[C@@H]5CC[C@]43C)[C@H]12`, the growth was -83.7% (active) in experiment [1]; -88.5% (active) in experiment [2]; 78.2% in experiment [3]; -59.6% (active) in [4]; -86.3% (active) in [5]; -4.73% (active) in experiment [6]. Also, the growth in experiment [7] was -18.8% (active); in [8], -74.5% (active); in experiment [9] it was -89.7% (active); in experiment [10], -67.3% (active); in experiment [11] it was 90.5%; in experiment [12], 76.6%. Moreover, the growth in experiment [13] was -86.1% (active); in [14], -76.5% (active); in experiment [15] it was 102%; in experiment [16], -75.1% (active); in experiment [17] it was 26.7%; in experiment [18], -25.5% (active). In addition, the growth in experiment [19] is -47.9% (active).
On to `COc1cc2nc(-c3ccc(Cl)cc3)cc(OCCCN3CCCCC3)c2cc1OC`, for which the growth was 17.4% in [1]; 18.1% in experiment [2]; 18.2% in experiment [3]; 70.5% in experiment [4]; 48.7% in [5]; 42.9% in [6]. The growth in experiment [7] was -18.5% (active); in experiment [8] it was -32.6% (active); in experiment [9] it was -45.2% (active); in [10], 60%; in [11], 65.7%; in experiment [12], 66.2%. Further, the growth was 41.8% in [13]; 41.8% in experiment [14]; 89.9% in experiment [15]; 34% in experiment [16]; 0.0525% (active) in experiment [17]; 49% in [18]. The growth in [19] was 37.1%.
In the case of `O=C(O)c1ccc(NCc2cn(-c3ccc(C(F)(F)F)cc3)nc2-c2ccc(C(=O)O)cc2)cc1`, the growth is 101% in experiment [1]; 108% in experiment [2]; 91.8% in [3]; 101% in [4]; 99.7% in experiment [5]; 108% in [6]. Moreover, the growth is 103% in experiment [7]; 101% in experiment [8]; 99.4% in [9]; 112% in [10]; 112% in experiment [11]; 98% in experiment [12]. Also, the growth in [13] was 103%; in experiment [14], 84.2%; in experiment [15], 106%; in experiment [16], 109%; in [17], 95.8%; in experiment [18], 106%. Besides, in experiment [19], the growth was 109%.
For `CC(Oc1ccc(C(=O)O)cc1C(F)(F)F)c1ccc(Oc2ccccc2)cn1` (configuration not stated), the growth in [1] was 80.6%; in [2], 121%; in experiment [3], 90.1%; in experiment [4], 96.7%; in experiment [5], 94.4%; in experiment [6], 108%. Also, the growth was 98.7% in experiment [7]; 91.8% in experiment [8]; 97% in experiment [9]; 95.1% in experiment [10]; 123% in experiment [11]; 103% in experiment [12]. Moreover, the growth in experiment [13] was 98.3%; in [14], 79.2%; in [15], 99.5%; in experiment [16], 104%; in experiment [17], 95.9%; in experiment [18], 101%. Further, in experiment [19], the growth is 106%.
With `O=C(CCN1CCCC1)Nc1ccc2c(NCCCc3ccccc3)c3ccccc3nc2c1`, the growth in experiment [1] is 36.3%; in experiment [2] it was 3.74% (active); in experiment [3], 23%; in experiment [4], 24.6%; in [5], -58.9% (active); in experiment [6] it was -0.52% (active). In addition, the growth is 67.4% in experiment [7]; 43.5% in experiment [8]; -87% (active) in experiment [9]; 66.1% in experiment [10]; 38.9% in experiment [11]; 40.8% in experiment [12]. Moreover, the growth was 14% in experiment [13]; 31.8% in [14]; 5% (active) in experiment [15]; 33.1% in experiment [16]; 27.5% in [17]; -11.8% (active) in experiment [18]. Moreover, in experiment [19], the growth is -18.5% (active).
As to `O=C(CCN1CCCC1)Nc1ccc2c(NCCCCc3ccccc3)c3ccccc3nc2c1`, the growth in experiment [1] was 17%; in experiment [2], 6.39% (active); in experiment [3], 16.6%; in [4], -49.5% (active); in experiment [5], -57.8% (active); in experiment [6] it was -56.8% (active). Besides, the growth in [7] is -30.9% (active); in experiment [8] it was 65.2%; in [9], -89.3% (active); in [10], -63.4% (active); in experiment [11], -7.21% (active); in experiment [12], 38.3%. Moreover, the growth in [13] was -60.8% (active); in experiment [14], 37%; in [15], -36.5% (active); in [16] it was 24.8%; in experiment [17], 9.94% (active); in [18] it was -25.2% (active). The growth in experiment [19] is -26.2% (active).
Regarding `CC(Sc1nc2sc3c(c2c(=O)n1-c1ccc(Cl)cc1)CCCC3)C(=O)Nc1nc(-c2ccc(Br)cc2)cs1` (configuration not stated), the growth is 95.4% in experiment [1]; 94.7% in experiment [2]; 95.9% in experiment [3]; 96.6% in experiment [4]; 97.2% in experiment [5]; 95.6% in [6]. For the same compound, the growth in experiment [7] was 97.4%; in [8], 88.9%; in experiment [9] it was 96.3%; in experiment [10] it was 105%; in experiment [11], 101%; in experiment [12] it was 90.1%. Moreover, the growth in [13] was 96.8%; in experiment [14], 81.5%; in [15], 99.5%; in [16], 106%; in experiment [17], 94.4%; in [18] it was 105%. Also, in experiment [19], the growth was 94.1%.
Regarding `COC(=O)/C=C1\S/C(=N\NC(=O)c2cc3ccc2/C=C\c2ccc(cc2)/C=C\3)N(c2ccccc2)C1=O`, the growth is 0.337% (active) in [1]; -13.1% (active) in [2]; 45.7% in experiment [3]; 39.9% in experiment [4]; 15.8% in experiment [5]; -35.9% (active) in [6]. Also, the growth in [7] is 69.3%; in experiment [8], 25.2%; in experiment [9] it was -27.8% (active); in [10], 82.5%; in experiment [11] it was 87%; in [12], 59%. The growth in experiment [13] was 22.5%; in experiment [14], 58.5%; in experiment [15], 15.2%; in experiment [16] it was 49.3%; in [17], 69.3%; in [18] it was 13%. The growth in experiment [19] was 3.03% (active).

The record behind these values is PubChem BioAssay (NCI).
